Legend:
Details in all cases: concentration: 1 μM, replicates: in singlicate; n = 1
[1] = system: TTK
[2] = system: TXK
[3] = system: TYK2(JH1domain-catalytic)
[4] = system: TYK2(JH2domain-pseudokinase)
[5] = system: TYRO3
[6] = system: ULK1
[7] = system: ULK2
[8] = system: ULK3
[9] = system: T1, VEGFR2
T1 construct: gene KDR

[10] = system: T2, VPS34
T2 construct: gene PIK3C3
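Also: KINOMEscan kinase panel screen.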

Row | Compound | %Inh [1] | %Inh [2] | %Inh [3] | %Inh [4] | %Inh [5] | %Inh [6] | %Inh [7] | %Inh [8] | %Inh [9] | %Inh [10]
1 | CS(=O)(=O)c1ccc(-c2nc3n(c2-c2ccncc2)CCC3)cc1 [SKF-105942] | 0% | 0% | 0% | 0% | 0% | 19% | 0% | 11% | 0% | 0%
2 | CC(C)(C)c1ccc(C(=O)Nc2cn3cc(Cl)ccc3n2)cc1 | 0% | 0% | 0% | 0% | 9% | 0% | 0% | 10% | 12% | 13%
3 | COc1cccc(-c2cc(-c3c[nH]nc3-c3ccccn3)ccn2)c1 [GW680338] | 23% | 0% | 12% | 9% | 0% | 0% | 0% | 7% | 0% | 0%
4 | O=C(Nc1ccccc1)Nc1cccc(Oc2ccc3nccn3n2)c1 | 0% | 0% | 14% | 1% | 11% | 0% | 0% | 0% |  | 0%
5 | COC(=O)c1c(-c2ccccc2)c2cc(OC)ccc2c(=O)n1Cc1ccccc1 | 14% | 12% | 7% | 0% | 0% | 1% | 0% | 0% | 7% | 0%
6 | CCn1c(-c2ccccn2)nc2cnccc21 [SB-736398] | 0% | 10% | 21% | 45% | 0% | 8% | 0% | 0% | 0% | 4%
7 | COc1ccccc1-c1ccc2c(NC(=O)C3CC3)n[nH]c2n1 [SB-711239] | 21% | 0% | 0% | 18% | 0% | 63% | 0% | 100% | 0% | 15%
8 | Cc1cccc(-c2nc(C)cc(Nc3ccncc3)n2)n1 [GSK257997] | 0% | 0% | 0% | 15% | 21% | 0% | 0% | 6% | 0% | 11%
9 | O=C(Nc1n[nH]c2nc(-c3nccs3)c(Br)cc12)C1CC1 [SB-742251] | 0% | 0% | 36% | 77% | 0% | 21% | 7% | 0% | 0% | 0%
10 | COc1cc(Nc2nccc(N3CCC(NC(=O)Nc4cc(C)ccc4C)C3)n2)cc(OC)c1OC (centres unmarked) [GSK1379762] | 16% | 13% | 39% | 3% | 0% | 19% | 4% | 92.4% | 0% | 0%
11 | COc1cc2ncn(-c3cc(OCC4CCCO4)c(C(N)=O)s3)c2cc1OC (centres unmarked) [GSK204607] | 0% | 9% | 15% | 31% | 0% | 0% | 0% | 0% | 8% | 0%
12 | Cc1ccccc1-n1cnc2c(N)ncnc21 [SKF-97510] | 0% | 0% | 0% | 0% | 25% | 0% | 0% | 0% | 0% | 0%
13 | Cl.NC(=O)c1cccc(Nc2nccc(Nc3ccc(Oc4cccc(Cl)c4)c(Cl)c3)n2)c1 [GW659008] | 29% | 0% | 39% | 18% | 10% | 6% | 0% | 0% | 0% | 9%
14 | COc1ccc(Nc2nccc(NCCNC(=O)Nc3ccccc3F)n2)cc1 [GSK1379901] | 0% | 24% | 26% | 28% | 0% | 0% | 0% | 37% | 0% | 0%
15 | O=C(Nc1n[nH]c2nc(-c3nccs3)c(Br)cc12)C1CCCC1 [SB-742609] | 13% | 27% | 18% | 31% | 0% | 5% | 0% | 18% | 0% | 0%
16 | Cn1ccc2ncnc(Oc3ccc(Nc4nc5ccccc5[nH]4)cc3)c21 | 2% | 0% | 0% | 0% | 0% | 0% | 0% | 0% | 0% | 0%
17 | Cc1cc(N2Cc3ccccc3C2)nc(Nc2ccc(S(=O)(=O)N3CCOCC3)cc2)n1.Cl [GSK1669917] | 0% | 0% | 7% | 0% | 0% | 0% | 0% | 0% | 0% | 0%
18 | CC1=C(C(=O)Nc2cc3cn[nH]c3cc2F)C(c2ccc(C(F)(F)F)cc2)CC(=O)N1 (centres unmarked) [GSK429286] | 25% | 21% | 14% | 3% | 12% | 0% | 0% | 34% | 0% | 0%

Source: article PMC5540273 (PLoS ONE, 2017)
